High-throughput results deposited in PubChem BioAssay by National Center for Advancing Translational Sciences (NCATS).
Many of the other results were omitted from the sample, so hits are more common in it than they were.
Pf Dd2 inh: inhibitors of Plasmodium falciparum Dd2 growth. AID 1347417. 120,000 compounds, 4.3% hits. P. falciparum Dd2 growth, SYBR Green, 72 h. Potency, µM (series often up to 28.9 µM), without a hit: at the top dose activity, negative = inhibition, actives largely listed as inhibitors; active = well fitted inhibition curve with a large enough effect;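 note: plate controls were DMSO vehicle for no effect and reference drug for full effect; nearly all actives have a fitted effect of over 65% in size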
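Readout: SYBR Green fluorescence, 485 nm excitation, 535 nm emission, after ~16 h lysis at 37C. Before that, Dd2-infected red cells (2.5% hematocrit) grew 72 h with compound, 29 uM top final concentration.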
* = called active by the depositor; [ ] = dose if it differs, or a comment. Potency is the fitted concentration of half-maximal effect.

CCc1cccc(NC(=O)Cn2c(N(C)Cc3ccccc3)nc(C)cc2=O)c1 was read as Pf Dd2 inh inactive.
For CNC(=O)c1cc[nH]c1C1CCCN(C(=O)CCc2c(C)n[nH]c2C)C1 (stereo not drawn) the results were Pf Dd2 inh 29.6%.
For COc1ccc(Nc2cnc3ccc(-c4cccc(CO)c4)nn23)cc1 the results were Pf Dd2 inh inactive.
Screening Cc1ccc(C#N)c(N2CC[C@@]3(O)CCN(S(=O)(=O)N(C)C)C[C@H]3C2)n1 returned Pf Dd2 inh -16.1%.
For COc1ccc2nc3n(c2c1)[C@@H](CNC(=O)c1ccccc1)COC3 the results were Pf Dd2 inh inactive.
`Cc1nc(C)c(C(=O)N2CC3CC(C2)[C@H]2CCCC(=O)N2C3)s1` (stereo partly drawn) gave Pf Dd2 inh -9.3%.
CCCN(CC1CCOC1)C(=O)Nc1ccc(C)c(F)c1 (stereo not drawn) was read as Pf Dd2 inh inactive[5.79 µM].
Screening CCNC(=O)c1ccc(CSc2nc3ccncc3n2Cc2ccc(F)cc2)cc1 returned Pf Dd2 inh 7.94µM*.
`Cc1cccc(C(=O)N2CC(C(=O)N(C)C)C3(CCOCC3)C2)c1` (stereo not drawn) gave Pf Dd2 inh -3.3%.
Screening COc1ccc2nc(N(Cc3cccnc3)C(=O)COc3ccccc3)sc2c1 returned Pf Dd2 inh 16.2%.
`OCC1(CN2CCCC2)CCN(Cc2cc(F)cc(F)c2)CC1` gave Pf Dd2 inh inactive.
Cc1ccc(-n2cc(CN3CCN(C)C(CCO)C3)cn2)cc1 (stereo not drawn) was read as Pf Dd2 inh -21.5%.
For O=C(NCCCN1CCCC1)c1cn2ccnc(-c3ccccc3)c2n1 the results were Pf Dd2 inh -15.9%.
`Cc1ccc(C(=O)N2CCC3(CC2)CCN(Cc2cccs2)c2ccccc2O3)cc1` gave Pf Dd2 inh -17.0%.
Screening CCn1cc(CN(C)CC(=O)N2CCCCCC2)ccc1=O returned Pf Dd2 inh -11.3%.
`COCC(=O)N[C@@H]1CN(Cc2ccccc2C(F)(F)F)C[C@H]1CO` gave Pf Dd2 inh 12.8%.
For O=C1c2[nH]nc(-c3ccc(F)cc3)c2C(c2ccccc2F)N1c1ccccc1 (stereo not drawn) the results were Pf Dd2 inh -28.2%.
O=C(NC[C@H]1O[C@@H](CC(=O)N2CCN(c3ccccc3)CC2)C(O)[C@@H]1O)c1cccc(F)c1 (stereo partly drawn) was read as Pf Dd2 inh -6.7%.
For CCCC(=O)N1CCC2(CC1)C(=O)N(CC)c1ccccc12 the results were Pf Dd2 inh 54.3%.
CC1(C)N=C(c2ccccc2)C(=O)N1CC(=O)NC1CCc2ccccc21 (stereo not drawn) was read as Pf Dd2 inh -13.4%.
Cc1cccc(N2CCN(C(=O)c3cnn(-c4ccccc4)c3C3CCN(C(=O)OC(C)(C)C)CC3)CC2)c1C was read as Pf Dd2 inh 10µM*.
Screening O=C(NCCc1ccc(Cl)cc1)c1ccc(Nc2nc3ccccc3n3nnnc23)cc1 returned Pf Dd2 inh -26.6%.
For CCN(C(=O)Cn1c(SCC(=O)NCc2ccccc2)nc2ccccc21)c1cccc(C)c1 the results were Pf Dd2 inh -22.7%.
Screening Clc1ccc(CSc2nc(NCCc3ccccc3)c3ccccc3n2)cc1 returned Pf Dd2 inh 10µM*.
Screening CC(CCc1ccccc1)NC(=O)CN1C(=O)C(c2ccccc2)=NC1(C)C (stereo not drawn) returned Pf Dd2 inh -0.5%.
COC[C@@H]1CN(C(=O)c2ccc(OC)nc2)C[C@H]1C(N)=O was read as Pf Dd2 inh 2.8%.
`COc1cccc([S+](=O)([O-])N2CC(Oc3ccc(F)cc3C)C2)c1` gave Pf Dd2 inh 1.9%.
For CCCOc1ccccc1C1C(C(=O)Nc2ccccc2)=C(C)Nc2nnnn21 (stereo not drawn) the results were Pf Dd2 inh 82.8%.
Screening CCc1nc(-c2c3n(c(=O)n(CC(=O)Nc4ccccc4Cl)c2=O)CCCCC3)no1 returned Pf Dd2 inh -7.9%.
`Cc1ccc(-c2cc(-c3ccc(=O)[nH]c3)c3cncn3c2)cn1` gave Pf Dd2 inh 47.5%[44.1 µM].
For Cc1cc2c(n1-c1ccc(C(=O)NCc3ccc(OC(C)C)cc3)cc1)CCCC2 the results were Pf Dd2 inh -13.4%.
`O=C1NCCOCCN(S(=O)(=O)c2cccc3nsnc23)[C@@H]2CCCC[C@H]12` gave Pf Dd2 inh -22.5%.
For CCOC(=O)c1ccc(N2C(=O)c3[nH]nc(-c4ccccc4)c3C2c2cccs2)cc1 (stereo not drawn) the results were Pf Dd2 inh 7.08µM*.
CC(C)(C)OC(=O)N1CCC(c2c(C(=O)NCCCN3CCc4ccccc4C3)cnn2-c2ccccc2)CC1 was read as Pf Dd2 inh 8.91µM*.
For C[C@]1(CO)[C@H]2Cc3sc(NC(=O)c4cccc(F)c4)nc3[C@@H](CC(=O)NCc3ccco3)[C@]2(C)CC[C@H]1O the results were Pf Dd2 inh 8.91µM*.
`CCOC(=O)C1(Cc2ccccc2)CCNCC1` gave Pf Dd2 inh 5.62µM*.
Screening CC(=O)N1CCc2cc(Br)cc(S(=O)(=O)N3CCC(C(=O)N(C)c4cc(C)ccc4C)CC3)c21 returned Pf Dd2 inh -9.3%.
